Measured values: PubChem BioAssay (Tox21)
Records with an inconclusive call do not appear. Active and inactive are the calls of the source. Unless noted, calls come from the whole dose curve; as a rule, active = well fitted curve in the direction sought with a large enough effect in the repeat runs; inconclusive = weak or mixed curves; inactive = no such curve, though single readings can be large; an effect the other way counts as inactive or inconclusive. Positions of bridges follow the written chain, without caps; N, C: chain ends. Residues, ends and D or L forms follow the SMILES beside them.

Assays:
[1] = qHTS assay for small molecule agonists of the p53 signaling pathway (AID 651631; calls by dose curve; note: nearly all actives have a fitted effect of over 15% in size)
Procedure, shortened: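 HCT-116 p53RE-bla reporter line, 16 h compound treatment at 37 °C, then fluorescence after 2 h with B/G FRET substrate.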

[2] = qHTS assay for small molecules that induce genotoxicity in human embryonic kidney cells expressing luciferase-tagged ATAD5 (AID 651632); note: nearly all actives have a fitted effect of over 15% in size
Procedure, shortened: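 Genotoxicity read-out via ATAD5-luciferase: HEK293T cells, 16 hr compound incubation at 37C, Amplite detection.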

[3] = qHTS assay for small molecule agonists of the p53 signaling pathway - cell viability (AID 651633; calls by dose curve;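 note: p53RE-bla HCT reporter cells with a stable beta-lactamase p53 reporter; nearly all actives have a fitted effect of over 30% in size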)
Procedure, shortened: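 p53RE-bla cells were treated with compound for 16 hours at 37 C. Cytotoxicity was then measured as CellTiter-Glo luminescence after 30 min at room temperature.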

[4] = qHTS assay for small molecules that induce genotoxicity in human embryonic kidney cells expressing luciferase-tagged ATAD5 - cell viability (AID 651634; calls by dose curve; note: nearly all actives have a fitted effect of over 25% in size)
Procedure, shortened: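 Live-cell protease activity (CellTiter-Fluor, fluorescence) indicates viability. HEK293T cells with luciferase-tagged ATAD5; 15.5 hr compound treatment at 37C.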

[5] = qHTS assay for small molecule disruptors of the mitochondrial membrane potential - cell viability (AID 720634; calls by dose curve;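 note: human HepG2 liver cancer cells; nearly all actives have a fitted effect of over 20% in size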)
Procedure, shortened: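 Human hepatoma HepG2 cells were treated for 1 hr with test chemicals, then given m-MPI dye and CellTiter-Glo. Cell viability reflects luminescence proportional to cellular ATP.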

[6] = qHTS assay for small molecule disruptors of the mitochondrial membrane potential (AID 720635); note: potency is the fitted concentration of half-maximal effect
Procedure, shortened: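 HepG2 cells exposed to compound 1 hr at 37C, then Mito-MPS dye 30 min. Ratio read of aggregate (540/590 nm) versus monomer (490/535 nm) fluorescence.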

[7] = qHTS assay to test for compound auto fluorescence at 590 nm (red) in HepG2 cells (AID 720674)
Procedure, shortened: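 Seeding: 2,000 HepG2 cells/well, MEM/10% FBS, overnight 37 C. Dosing: compound vs DMSO. Incubation: 1 hr, 37 C, 5% CO2. Read: fluorescence 540 ex/590 em, Rose Bengal sodium as red reference.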

[8] = qHTS assay to test for compound auto fluorescence at 535 nm (green) in HepG2 cells (AID 720675)
[9] = qHTS assay to test for compound auto fluorescence at 590 nm (red) in HEK293 cells (AID 720679)
Procedure, shortened: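 We plated HEK293 cells in 10% dialyzed FBS medium, let them adhere for 4-5 hr, then added 23 nL compound. Overnight at 37C and 5% CO2 preceded fluorescence measurement at 540/590nm.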

[10] = qHTS assay to test for compound auto fluorescence at 535 nm (green) in HEK293 cells (AID 720680)
[11] = qHTS assay to test for compound auto fluorescence at 460 nm (blue) in HEK293 cell free culture (AID 720681)
Procedure, shortened: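 Compounds were added to cell-free DMEM with 10% FBS and fluorescence read directly. The blue channel used 405 nm excitation and 460 nm emission, with triamterene as the reference fluorophore.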

[12] = qHTS assay to test for compound auto fluorescence at 535 nm (green) in HEK293 cell free culture (AID 720682)
Procedure, shortened: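 Steps: dispense DMEM/10% FBS into empty wells; pin in compound or DMSO; measure fluorescence at 485/535 nm. Values are fluorescein equivalents.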

[13] = qHTS assay to test for compound auto fluorescence at 590 nm (red) in HEK293 cell free culture (AID 720683)
Procedure, shortened: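 Cell-free wells of DMEM with 10% FBS received compound, and intrinsic fluorescence was read at excitation/emission 540/590 nm. Values expressed as equivalence to Rose Bengal sodium.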

[14] = qHTS assay to test for compound auto fluorescence at 590 nm (red) in HepG2 cell free culture (AID 720684)
Procedure, shortened: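 Compound was pinned into wells holding MEM with 10% FBS and no cells, and red fluorescence was read at Ex/Em 540/590 nm. Signal is expressed as auto fluorescence equivalency relative to Rose Bengal sodium.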

[15] = qHTS assay to test for compound auto fluorescence at 460 nm (blue) in HepG2 cell free culture (AID 720685)
Procedure, shortened: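 Compound (23 nL) or DMSO pinned into cell-free MEM with 10% FBS; blue fluorescence read at 405/460 nm excitation/emission, expressed as auto-fluorescence equivalency to triamterene.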

[16] = qHTS assay to test for compound auto fluorescence at 535 nm (green) in HepG2 cell free culture (AID 720686)
[17] = qHTS assay to test for compound auto fluorescence at 460 nm (blue) in HepG2 cells (AID 720687)
Procedure, shortened: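 HepG2 cells in MEM with 10% FBS, attached overnight at 37 C, were exposed to compound or DMSO for 1 hr at 37 C, 5% CO2. Blue fluorescence was read at 405/460 nm, with triamterene as reference fluorophore.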

[18] = qHTS assay to test for compound auto fluorescence at 460 nm (blue) in HEK293 cells (AID 720678)
Procedure, shortened: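 Triamterene serves as the blue fluorophore standard. Compound signal at 405/460 nm is read in HEK293 wells (2,000 cells, 10% dialyzed FBS) after overnight treatment at 37C.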

[19] = target: Glucocorticoid receptor (Homo sapiens) (UniProt P04150); assay: qHTS assay to identify small molecule agonists of the glucocorticoid receptor (GR) signaling pathway (AID 720691; active = well fitted activation curve with a large enough effect in the signal ratio in the repeat runs, not every such curve was filed as active; the % refers to the signal ratio); conditions: GR-bla HeLa, beta-lactamase reporter ratio, 18 h; activation: at 62.4 µM (top of the series)
Procedure, shortened: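 Beta-lactamase reporter activity, read as fluorescence intensity, was measured in GR-bla HeLa cells exposed to compounds for 18 h at 37 C and then loaded with LiveBLAzer B/G FRET substrate for 2 h at room temperature.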

[20] = target: Glucocorticoid receptor (Homo sapiens) (UniProt P04150); assay: qHTS assay to identify small molecule antagonists of the glucocorticoid receptor (GR) signaling pathway (AID 720692; active = well fitted inhibition curve with a large enough effect in the signal ratio in the repeat runs, not every such curve was filed as active; the % refers to the signal ratio)
Procedure, shortened: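 Fluorescence from cleaved LiveBLAzer B/G FRET substrate reports GRE-driven beta-lactamase in HeLa cells; compounds are tested against 5 nM dexamethasone (final) over 18 h at 37 C, substrate incubation 2 h at room temperature.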

Measured: Potency

Sequence of Glucocorticoid receptor (Homo sapiens) (P04150 whole entry, looked up): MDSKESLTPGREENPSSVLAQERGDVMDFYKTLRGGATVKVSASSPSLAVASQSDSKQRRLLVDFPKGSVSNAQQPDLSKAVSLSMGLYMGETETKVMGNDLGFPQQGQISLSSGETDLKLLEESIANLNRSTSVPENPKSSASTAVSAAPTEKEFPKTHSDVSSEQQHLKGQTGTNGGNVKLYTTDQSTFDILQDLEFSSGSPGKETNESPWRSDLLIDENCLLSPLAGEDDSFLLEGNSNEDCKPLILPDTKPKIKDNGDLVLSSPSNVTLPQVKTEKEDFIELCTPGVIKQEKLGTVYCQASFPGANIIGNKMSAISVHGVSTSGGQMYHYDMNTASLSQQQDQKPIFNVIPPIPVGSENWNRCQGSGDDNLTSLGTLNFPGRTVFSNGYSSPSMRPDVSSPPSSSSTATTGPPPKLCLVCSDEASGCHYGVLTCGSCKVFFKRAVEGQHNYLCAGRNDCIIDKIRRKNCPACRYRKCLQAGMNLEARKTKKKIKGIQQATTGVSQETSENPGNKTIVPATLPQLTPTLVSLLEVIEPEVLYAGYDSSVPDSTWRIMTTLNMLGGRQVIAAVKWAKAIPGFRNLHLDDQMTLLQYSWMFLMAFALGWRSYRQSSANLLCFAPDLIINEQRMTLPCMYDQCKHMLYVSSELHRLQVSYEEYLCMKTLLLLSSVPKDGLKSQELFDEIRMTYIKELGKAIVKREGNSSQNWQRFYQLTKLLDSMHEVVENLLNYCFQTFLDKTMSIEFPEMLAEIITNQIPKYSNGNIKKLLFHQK

CCCC(=O)O[C@]1(C(=O)COC(=O)CC)[C@@H](C)C[C@H]2[C@@H]3CCC4=CC(=O)C=C[C@]4(C)[C@@]3(F)[C@@H](O)C[C@@]21C
active: [6] 26.6 µM
not listed: [18] | [19] | [20]
inactive: all other assays above

O=C(c1cc2ccccc2o1)N1CCN(Cc2ccccc2)CC1
not listed: [15] | [20]
inactive: all other assays above

CCOc1ccc(N=C(C)Nc2ccc(OCC)cc2)cc1
not listed: [13] | [19] | [20]
inactive: all other assays above

O=C(NCCNCC(O)COc1ccc(O)cc1)N1CCOCC1 (stereo not given)
inactive: all assays above

CCOC(=O)Cc1cccc(-c2cc(CCCCCCc3ccc(O[C@H]4O[C@H](COC(C)=O)[C@@H](OC(C)=O)[C@H](OC(C)=O)[C@@H]4OC(C)=O)c(-c4cccc(CC(=O)OCC)c4)c3)ccc2O[C@H]2O[C@H](COC(C)=O)[C@@H](OC(C)=O)[C@H](OC(C)=O)[C@@H]2OC(C)=O)c1
not listed: [17] | [20]
inactive: all other assays above

NCCCC[C@H](NC(=O)[C@@H]1CCCN1C(=O)[C@@H]1CSSC[C@H](NC(=O)CNC(=O)CNC(=O)CN)C(=O)N[C@@H](Cc2ccc(O)cc2)C(=O)N[C@@H](Cc2ccccc2)C(=O)N[C@@H](CCC(N)=O)C(=O)N[C@@H](CC(N)=O)C(=O)N1)C(=O)NCC(N)=O (H-GGGCYFQNCPKG-NH2; disulfide 4-9)
not listed: [14]
inactive: all other assays above

Nc1ccn(C[C@@H](CO)OCP(=O)(O)O)c(=O)n1
inactive: all assays above

NC(=O)Oc1ccc(Cc2ccccc2)cc1
active: [6] 21.1 µM
not listed: [13]
inactive: all other assays above

CCCCCCCCCCCCCCCC(=O)OC[C@@H](COP(=O)([O-])OCC[N+](C)(C)C)OC(=O)CCCCCCCCCCCCCCC
inactive: all assays above

CC(C)CN(C[C@@H](O)[C@H](Cc1ccccc1)NC(=O)O[C@H]1CO[C@H]2OCC[C@H]21)S(=O)(=O)c1ccc(N)cc1
inactive: all assays above

CC(=O)O[C@H]1C[C@@H]2CC[C@@H]3[C@H](CC[C@@]4(C)[C@H]3C[C@H](N3CC[N+](C)(C)CC3)[C@@H]4OC(C)=O)[C@@]2(C)C[C@@H]1N1CC[N+](C)(C)CC1
not listed: [18] | [19] | [20]
inactive: all other assays above

CCOC(=O)CN[C@@H](C(=O)N1CC[C@H]1C(=O)NCc1ccc(/C(N)=N/O)cc1)C1CCCCC1
inactive: all assays above
